Screening data as filed in PubChem.
SARS PLP yeast: inhibitors of SARS-CoV papain-like protease in yeast; S. cerevisiae expressing SARS-CoV PLpro, growth rescue; actives 0.19% (n = 330,000); Potency, µM (series often up to 32.9 µM), without a hit: at the top dose activity, positive = growth rescue, hits mostly activators; calls by dose curve; note: 0% is about no effect; nearly all actives have a fitted effect of over 55% in size
Pf growth 48h: inhibits P. falciparum growth in the first generation, 48 h | P. falciparum luciferase growth in erythrocytes, 48 h | actives 5.9% (n = 310,000) | Potency, µM (top dose mostly 28.7 µM), without a hit: at the top dose activity change, negative = inhibition, usual class: inhibitors; note: % is set by controls: 0 for no effect and ±100 for the full control effect
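Erythrocytes infected with P. falciparum carrying an integrated firefly luciferase reporter (2% hematocrit, 0.1% parasitemia final) were exposed to compounds in RPMI 1640 with 0.5% Albumax at 37 C, 5% CO2. Growth inhibition was scored as reduced luminescence.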
AmpC inh no detg: inhibitors of E. coli AmpC beta-lactamase without detergent; AmpC nitrocefin hydrolysis, absorbance 480 nm, 0.0001% Triton; actives 0.52% (n = 330,000); Potency, µM (titrated, usually from 57.1 µM), without a hit: top-dose activity change, negative = inhibition, most hits filed as inhibitors; AID 485341;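 note: plate controls were no compound for no effect and no enzyme for full effect; nearly all actives have a fitted effect of over 20% in size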
Target sequence (P00811 whole entry, looked up): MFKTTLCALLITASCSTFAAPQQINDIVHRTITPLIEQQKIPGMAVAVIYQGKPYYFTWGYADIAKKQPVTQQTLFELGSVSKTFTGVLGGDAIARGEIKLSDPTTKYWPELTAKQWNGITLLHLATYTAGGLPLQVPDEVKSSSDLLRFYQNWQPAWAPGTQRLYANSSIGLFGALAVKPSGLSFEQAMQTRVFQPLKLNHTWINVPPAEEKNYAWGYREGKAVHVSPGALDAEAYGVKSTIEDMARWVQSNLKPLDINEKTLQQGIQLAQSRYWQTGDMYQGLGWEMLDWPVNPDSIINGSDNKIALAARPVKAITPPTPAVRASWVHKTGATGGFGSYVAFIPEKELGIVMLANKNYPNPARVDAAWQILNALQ
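AmpC (5.3 nM in the dispensed reagent) in 20 mM phosphate pH 7.0 with 0.01% (detergent screen) or 0.0001% Triton X-100 was preincubated with compounds for 15 min at room temperature. Nitrocefin was then added from an 800 uM solution, and hydrolysis was followed at 480 nm.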
Pf growth 96h: P. falciparum growth inhibition at 96 hours. P. falciparum luciferase reporter growth, 96 h. Potency, µM (doses to about 28.7 µM), without a hit: at the highest dose activity change, negative = inhibition, usual class: inhibitors. actives 6.9% (n = 320,000); note: % is set by controls: 0 for no effect and ±100 for the full control effect
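Two-generation exposure (96 h) targets delayed-death phenotype. Reporter parasites carrying integrated firefly luciferase, in red cells at 2% hematocrit and 0.05% parasitemia final, kept at 37 C, 5% CO2; luminescence loss indicates inhibition.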
AmpC inh detg: inhibitors of E. coli AmpC beta-lactamase with detergent; AID 485294; actives 0.041% (n = 370,000); P00811; Potency, µM (highest dose often 114 µM), for the others: top-dose activity change, negative = inhibition, hits mostly inhibitors; AmpC hydrolysis of nitrocefin, absorbance 480 nm, 0.01% Triton;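 note: 0% = no-compound wells and -100% = no-enzyme wells; nearly all actives have a fitted effect of over 25% in size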
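20 mM phosphate pH 7.0 + 0.01% (detergent screen) or 0.0001% Triton X-100; 5.3 nM AmpC reagent; cpd preinc 15 min RT; nitrocefin (800 uM stock) to start; A480 q20 s × 4 min; Activity was normalised to no-enzyme and no-compound control wells.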
Sm TGR block: blocks Schistosoma mansoni thioredoxin glutathione reductase | Q962Y6 | purified TGR, DTNB reduction, TNB absorbance 405 nm | Potency, µM (top dose mostly 114 µM), inactives show top-dose activity change, negative = inhibition, hits mostly inhibitors | actives 3% (n = 360,000) | AID 485364; note: % is set by controls: 0 for no effect and ±100 for the full control effect; nearly all actives have a fitted effect of over 60% in size
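Kinetic colorimetric format: TGR-catalysed, NADPH-driven DTNB reduction monitored via TNB absorbance. Enzyme dispensed at 20 nM; compound exposure 15 min at room temperature before reaction start.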
* marks the source's active call; other numbers are inactive results; ? = inconclusive; nt = no result given; ! = a repeat was not active; [ ] = dose if it differs, or a comment. Most compounds without a hit are left out; they make up all but 12% or so of the library. Unless noted, calls come from the whole dose curve; as a rule, active = well fitted curve in the direction sought with a large enough effect; inconclusive = small, poorly fitted or top-dose-only effect, or another doubt; inactive = no such curve, though single readings can be large; an effect the other way counts as inactive or inconclusive. Potency is the fitted concentration of half-maximal effect.

SMILES | SARS PLP yeast | Pf growth 48h | AmpC inh no detg | Pf growth 96h | AmpC inh detg | Sm TGR block
CCOC(=O)C1(CCOc2ccccc2)CCN(Cc2ccc(O)c(Cl)c2)CC1 | 2% | ? | -7% | ? | 3% | 9%
Oc1ccc(-c2cc(-c3ccc(O)cc3)nc(-c3ccccc3)n2)cc1 | -7% | 4%[0.00184 µM] | -46% | 5.9µM* | -2% | 4%
COc1cc(/C=N/n2c(=S)[nH]nc(C)c2=O)cc([N+](=O)[O-])c1O | 0% | 64% | -22% | 15µM* | 1% | ?
CC1(C)S[C@@H]2[C@H](NC(=O)[C@H](N)c3ccccc3)C(=O)N2[C@H]1C(=O)O | -15% | 2% | 13µM*! | -7% | 45µM* | 1%
Cc1oc2ncn(CC(C)C)c(=O)c2c1C(=O)NC(C)c1ccccc1 (configuration not stated) | nt | nt | nt | nt | -4% | -5%
CCCCN(C)CCC(=O)Nc1ccc2c(c1)CCC2 | -1% | ? | -20% | -15% | -7% | 2%
Cc1cc(NC(c2cccnc2)c2c(C)[nH]c3ccccc23)no1 (configuration not stated) | 2% | -13% | -30% | ? | ? | 2.8µM*
COc1ccc(-c2c(NC(=O)c3ccco3)n(C)c3ccccc3c2=O)cc1 | -2% | 20% | -23% | nt | 3% | -2%
CCN(C(=O)Cn1c(C(=O)OC)cc2oc3ccccc3c21)c1cccc(C)c1 | nt | nt | nt | nt | 14% | 2%
CCOC(=O)Cc1csc(NC(=O)C(C)c2ccc([N+](=O)[O-])cc2)n1 (configuration not stated) | 1% | 9.3µM* | -21% | 23% | ? | 5%
CCc1ccccc1NC(=O)Cc1c(C(=O)O)[nH]c2ccc(Cl)cc12 | nt | nt | nt | nt | 12% | 8%
CC(=O)c1cccc(N(C(=O)CS(=O)CC(=O)Nc2ccc(F)cc2)C(C(=O)NC2CCCCC2)c2ccc(C)o2)c1 (configuration not stated) | 3% | ? | -10% | 4.1µM* | -14% | 0%
Cc1ccc(NC(=O)/C(=C\c2ccc([N+](=O)[O-])cc2)NC(=O)c2ccccc2)cc1 | 2% | ? | -26% | 5.2µM* | -6% | -7%
Cc1cccc(NS(=O)(=O)c2ccc(NC(=O)N3CCCCC3)cc2)c1 | 14% | -17% | -36% | -18% | -3% | -29%
O=C(NC(n1ccc(=O)[nH]c1=O)C(Cl)(Cl)Cl)C12CC3CC(CC(C3)C1)C2 (configuration not stated) | ? | 2% | -29% | 6% | -11% | 40µM*
CC(C)OCCCn1c(-c2ccco2)nc2nc3ccccc3nc21 | 5% | ? | 28% | 3.3µM* | -2% | 50µM*
CCc1cc(=O)oc2cc(C)cc(OCC(=O)NC(Cc3c[nH]c4ccc(O)cc34)C(=O)O)c12 (configuration not stated) | 1% | -9% | -35% | -25% | -12% | -7%
O=S(=O)(c1cnc[nH]1)N1CCc2ccccc21 | ? | -12% | -19% | 8.3µM* | -4% | -7%
CCNC(=S)N(CCc1c(C)[nH]c2ccc(Cl)cc12)Cc1cccnc1 | -1% | 12µM* | 103% | ? | 4% | 2%
CCOc1ccc(-n2cc(-c3ccccc3)c3c(N4CCC(C)CC4)ncnc32)cc1 | nt | nt | nt | nt | -3% | 1%
CCCCNC(=S)N=Nc1c(O)n(Cc2ccccc2)c2ccccc12 | -3% | 13µM* | -24% | 10µM* | -6% | -5%
O=C(CC1C(=O)N(c2ccccc2)C(=O)N1Cc1ccc(F)cc1)Nc1cccc(F)c1 (configuration not stated) | nt | nt | nt | nt | 1% | -26%
O=C(O)[C@@H](O)[C@@H](O)[C@H](O)C(=O)CO | nt | -1% | nt | 12% | nt | nt
CC1CC(C)CN(CCCNC(=O)CCNC(=O)Cn2cnc3ccccc3c2=O)C1 (configuration not stated) | -7% | 13% | -11% | -5% | -11% | -8%
CCc1ccccc1OCC(=O)Nc1ccc(S(=O)(=O)Nc2nc(C)cc(C)n2)cc1 | nt | nt | nt | nt | 27% | 0%
SMILES | SARS PLP yeast | Pf growth 48h | AmpC inh no detg | Pf growth 96h | AmpC inh detg | Sm TGR block
COc1ccc(C2c3[nH]c4ccccc4c3C[C@H]3C(=O)N(CCCO)CC(=O)N23)c(OC)c1 (some centres not stated) | -1% | -8% | 128% | -2% | 1% | 10%
CCc1ccc(OCC(=O)NNC(=O)c2cnccn2)c(Br)c1 | ? | 10µM* | -10% | ? | 3% | 7%
COc1cccc(C(C(=O)NC2CCCC2)N(C(=O)c2ccco2)c2ccccc2F)c1OC (configuration not stated) | -3% | 8.3µM* | 16% | 31% | -3% | -9%
CCOC(=O)N1CCN(C(=O)Nc2sc3nc4n(c(=O)c3c2C)CCC(C)CC4)CC1 (configuration not stated) | -2% | 12µM* | 59% | 13µM* | -14% | 2.8µM*
CCOC(=O)C1=C(c2ccccc2)O/C(=C(/C#N)C(F)(F)F)S1 | -1% | 9.3µM* | -21% | nt | 6% | -23%
COc1cc(C(=O)N(Cc2cccc(Cl)c2)C2CCS(=O)(=O)C2)cc(OC)c1OC (configuration not stated) | 2% | ? | 79% | nt | 1% | -1%
CCOC(=O)c1c(S(=O)(=O)N2CCCC(C(=O)Nc3cccc(C)n3)C2)c(C)n(C)c1C (configuration not stated) | 8% | ? | 1% | ? | 7% | -22%
CN(C)C1=NC(=O)/C(=C/c2ccc(-c3ccc(S(N)(=O)=O)cc3)o2)S1 | -12% | 7% | -13% | -12% | -10% | 32µM*
O=C(/C=C/c1cccc(F)c1)NCCCn1ccnc1 | -1% | nt | -3% | 21% | -9% | 4%
Fc1ccccc1CNCc1ccc2c(c1)OCO2 | -1% | 5% | -19% | ? | -12% | -2%
CCCCN(C)CCNC(=O)c1ccc2c(=O)n(CCc3ccccc3)c(=O)[nH]c2c1 | nt | nt | nt | nt | 5% | 4%
CCCCn1c(=N)c(S(=O)(=O)c2ccc(Cl)cc2)cc2c(=O)n3cccc(C)c3nc21 | nt | nt | nt | nt | 12% | 2%
Cc1ccnc(NC(c2ccccn2)c2c(C)[nH]c3ccccc23)c1 (configuration not stated) | 0% | -12% | -1%[2.29 µM] | 18% | -7% | 0.28µM*
COc1ccc(Cc2nnc(SCC(=O)N3CCCC3)o2)cc1 | 1% | -17% | -46% | 61% | -5% | 7%
COc1nc(NC(C)C)nc(N(C#N)CN2C(=O)c3ccccc3S2(=O)=O)n1 | 1% | 11% | 0% | 19% | -8% | -35%
Cn1nccc1C(=O)N/N=C/c1c(O)ccc2ccccc12 | -7% | 2.6µM* | -27% | 10µM* | 1% | -22%
CCN(CC)CCNC(=O)c1ccc2nc(CCc3ccccc3)oc2c1 | nt | nt | nt | nt | 3% | 0%
COc1ccc(-n2c(CN3CCN(c4ccccc4OC)CC3)nc3ccc([N+](=O)[O-])cc3c2=O)c(OC)c1 | -1% | 13µM* | 2% | -18% | 2% | ?
CCCOc1ccc(N2C(=O)CC(NCCNc3ccc([N+](=O)[O-])cn3)C2=O)cc1 (configuration not stated) | -4% | 4% | 30% | 0% | 1% | 8.9µM*
